{
  "source": "PubChem BioAssay (NCI)",
  "note": "“And” between values parts separate entries of the source, which are not always exact repeats. Equal values may be shown once. This is part of a sample that, as a whole, favours compounds with a hit. Of some 83,000 tested, about 20% had one in any assay.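 96-well plates, one dose, 48 hours. Percent growth reported; active if below 10.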 The source made the active and inactive calls.",
  "data": [
    {"system": "HL-60(TB) leukemia", "test": "NCI-60 one-dose screen, 48 h (100 = growth as untreated, 0 = no growth, -100 = all killed)", "details": "10 µM unless noted", "values": [
      {"smiles": "C=C(C)[C@@H]1CC[C@]2(C(=O)OC)CC[C@]3(C)[C@H](CC[C@@H]4[C@@]5(C)C/C(=C/NC(N)=S)C(=O)C(C)(C)[C@@H]5CC[C@]43C)[C@@H]12", "growth": "95% (inactive)"},
      {"smiles": "COc1cccc(-c2nc3sccn3c2-c2ccnc(NCCCNS(=O)(=O)c3ccccc3)n2)c1", "growth": "39.9% (inactive)"},
      {"smiles": "CCOC(=O)/C=C1\\S/C(=N\\Nc2cc(=O)[nH]c3ccc(Cl)cc23)N(c2ccccc2)C1=O", "growth": "0.175% (active)"},
      {"smiles": "Cc1cccc(Cc2cnc(NC(=O)/C=C/c3ccco3)s2)c1", "growth": "-44.8% (active)"},
      {"smiles": "CC1(C)[C@@H](OC(=O)CCC(=O)O)CC[C@]2(C)[C@H]3C(=O)C=C4[C@@H]5C[C@@](C)(C(=O)O)CC[C@]5(C)CC[C@@]4(C)[C@]3(C)CC[C@@H]12", "growth": "84.9% (inactive) and -56.3% (active)"},
      {"smiles": "CC(C)C(C)(C)C(=O)C(C)(C)C(C)(C)C", "growth": "135% (inactive)"},
      {"smiles": "Cc1cc(C(C)(C)c2cc(C)c(O)c(CN(C)C)c2)cc(CN(C)C)c1O", "growth": "81.1% (inactive)"},
      {"smiles": "CCN(CC)c1ccc(/C=C/C(=O)c2ccc(Nc3nc(Nc4ccccc4)nc(Nc4ccccc4)n3)cc2)cc1", "growth": "45.6% (inactive)"},
      {"smiles": "O=C(CCl)Nc1ccc2c(c1)C(=O)c1ccccc1C2=O", "growth": "12.7% (inactive)"},
      {"smiles": "CC1CCCC(=O)O1", "note": "(stereo not given)", "growth": "102% (inactive) and 119% (inactive)"},
      {"smiles": "Fc1ccc(N/N=C/c2ccc(-n3cccn3)cc2)cc1", "growth": "118% (inactive)"},
      {"smiles": "COc1cc(-c2nn(C)nc2-c2cc3ccccc3s2)cc(OC)c1OC", "growth": "-3.84% (active)"},
      {"smiles": "C=C(C)[C@@H]1CC[C@]2(C(=O)NCC(=O)OC)CC[C@]3(C)[C@H](CC[C@@H]4[C@@]5(C)Cc6c([nH]c7ccccc67)C(C)(C)[C@@H]5CC[C@]43C)[C@@H]12", "growth": "64.8% (inactive)"},
      {"smiles": "N#CC1=C(N)Oc2cc(N)ccc2C1c1cccnc1", "note": "(stereo not given)", "growth": "96.6% (inactive)"},
      {"smiles": "CO/N=C(/C)c1ccc(NC(=O)CSc2nnc(-c3ccncc3)n2-c2ccccc2)cc1", "growth": "86% (inactive)"},
      {"smiles": "CCOc1ccccc1NC(=O)CCl", "growth": "104% (inactive)"},
      {"smiles": "COc1cc2c(cc1OCCCOc1ccc(-c3cc4ccccc4c4ccccc34)cc1)N=C[C@@H]1CCCN1C2=O", "growth": "-11.8% (active)"},
      {"smiles": "CCOC(=O)c1ccc(Nc2sc(C(=O)c3ccc(Br)cc3)c(N)c2C#N)cc1", "growth": "-2.85% (active)"},
      {"smiles": "O=C(/C(=C/c1ccc([N+](=O)[O-])cc1)SCc1ccc(Cl)cc1)c1ccc(F)cc1", "growth": "59.5% (inactive)"},
      {"smiles": "COc1ccc2[nH]cc(/C=C3\\C(=O)Nc4ccccc43)c2c1", "growth": "-31.7% (active)"},
      {"smiles": "COc1cc(NC(=O)CCSc2nc3ccccc3c(=O)n2CCc2ccccn2)cc(OC)c1OC", "growth": "99.1% (inactive)"},
      {"smiles": "O=C(CN1CCOCC1)Nc1ccc(-c2nc3ccccc3s2)cc1", "growth": "101% (inactive)"},
      {"smiles": "CN1CNC(=O)NC1", "growth": "85.5% (inactive) and 102% (inactive)"},
      {"smiles": "O=C(/C=C/c1cccs1)c1ccc(Cl)nc1", "growth": "100% (inactive)"},
      {"smiles": "N#Cc1ccc(NC(=O)Nc2ccc(Oc3ccc(NC(=O)Nc4ccc(C#N)cc4)cc3)cc2)cc1", "growth": "-38.5% (active)"},
      {"smiles": "c1ccc(C2=NN[C@H](c3cn(-c4ccccc4)nc3-c3ccccc3)C2)cc1", "growth": "112% (inactive)"},
      {"smiles": "COc1cnc2c(c1)C(=O)c1c-2n(CCCNC(C)C)c(=O)c2cc(Cl)ccc12", "growth": "-69.1% (active)"},
      {"smiles": "COC(=O)CCOc1ccccc1", "growth": "102% (inactive)"},
      {"smiles": "O=C(NCCCl)c1cc(Cl)cc(Cl)c1", "growth": "95.5% (inactive)"},
      {"smiles": "O=C(O)c1ccc2c(c1)CCC2", "growth": "68.3% (inactive)"},
      {"smiles": "COc1ccc(/C=C2/SC(=S)NC2=O)c(OC)c1OC", "growth": "83.8% (inactive)"},
      {"smiles": "Cc1ccccc1/C=C1\\CN(C(=O)OC(C)(C)C)C/C(=C\\c2ccccc2C)C1=O", "growth": "40.6% (inactive)"},
      {"smiles": "O=S(=O)(NCCNc1cc(-c2cn(-c3ccccc3)nc2-c2cccc(O)c2)ccn1)c1ccc(Cl)cc1", "growth": "15.3% (inactive)"},
      {"smiles": "COC(c1ccc2c(c1)OCO2)C(C)Br", "note": "(stereo not given)", "growth": "94.7% (inactive)"},
      {"smiles": "CC[C@@]1(O)C(=O)OCc2c1cc1n(c2=O)Cc2cc3c(CN(C)C)c(O)ccc3nc2-1", "growth": "-7.06% (active) and -36.1% (active)"},
      {"smiles": "CC(=O)Nc1c(I)c(NC(C)=O)c(I)c(C(=O)O)c1I", "growth": "92.4% (inactive) and 95.8% (inactive)"},
      {"smiles": "O=c1c2cc(F)ccc2sc2c(NCCN3CCCCC3)nc3ccccc3c12", "growth": "57% (inactive)"},
      {"smiles": "COc1cc(-c2nn(-c3ccc(NC(=O)c4ccc(Cl)c(C(F)(F)F)c4)cc3)cc2-c2ccncc2)ccc1Cl", "growth": "12% (inactive)"},
      {"smiles": "O=C(O)c1ccc(-n2cc(/C=N/Nc3ccc(F)cc3)c(-c3cc4ccccc4oc3=O)n2)cc1", "growth": "6.08% (active)"},
      {"smiles": "COC(=O)[C@H]1[C@H](OC)[C@@H](OC(=O)/C=C/c2ccncc2)CC2CN3CCc4c([nH]c5cc(OC)ccc45)[C@@H]3C[C@@H]21", "note": "(stereo not given in full)", "growth": "28.6% (inactive)"}
    ]}
  ]
}
